For nine compounds, Potency and outcome results are on record in PubChem BioAssay (Tox21).

Test [1] in a line: qHTS assay to identify small molecule agonists of the vitamin D receptor (VDR) signaling pathway - cell viability counter screen (AID 743224). Note: nearly all actives have a fitted effect of over 50% in size. Note: potency is the fitted concentration of half-maximal effect. Summed up: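 In parallel with the bla FRET readout, cytotoxicity toward VDR-bla cells after 16 h compound exposure was assessed by CellTiter-Glo, with luminescence recorded after a 30 min room-temperature incubation.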
Background: In qHTS, concentration-response curves come from the screen itself.

Test [2] can be described thus: qHTS assay to identify small molecule antagonists of the vitamin D receptor (VDR) signaling pathway - cell viability counter screen (AID 743225). Note: nearly all actives have a fitted effect of over 50% in size. Note: potency is the fitted concentration of half-maximal effect. Summed up:
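HEK293T VDR-bla; cpd + 1a,25-(OH)2D3 3 nM final, 16 h 37C/5% CO2; B/G FRET substrate 2 h RT; then CellTiter-Glo 30 min RT, luminescence.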

The nature of test [3]: qHTS assay to identify small molecule agonists of the NFkB signaling pathway (AID 1159509; active = well fitted curve in the direction sought with a large enough effect in the signal ratio in the repeat runs, not every such curve was filed as active; the % refers to the signal ratio; note: series mostly up to about 61 µM). In short, it runs like this: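 Readout: FRET fluorescence, 405 nm excitation, 460/530 nm emission; beta-lactamase expression disrupts FRET. Cells: ME-180 stably carrying NF-kB-driven bla reporter. Compound exposure 5 hr, 37 C, 5% CO2.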
The nature of test [4]: qHTS assay to identify small molecule agonists of the NFkB signaling pathway - cell viability counter screen (AID 1159515; calls by dose curve; note: series mostly up to about 61 µM; nearly all actives have a fitted effect of over 55% in size). Summed up:
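Plate 2,000 NFkB-bla ME-180 cells/well; incubate overnight. Add compounds, 5 hr at 37 C. Add FRET substrate, 1.5 hr RT. Add CellTiter-Glo, 30 min RT; read luminescence.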

Test [5] in a line: qHTS assay to identify small molecule agonists of the endoplasmic reticulum stress response signaling pathway (AID 1159516; active = well fitted activation curve with a large enough effect in the signal ratio in the repeat runs, not every such curve was filed as active; the % refers to the signal ratio). In short, it runs like this:
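Beta-lactamase expression from the ER stress response element in HeLa reporter cells is quantified with the LiveBLAzer B/G FRET substrate, read at 405 nm excitation after 2 hr at room temperature, following 5 hr compound treatment at 37 C.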

Test [6] in a line: qHTS assay to identify small molecule agonists of the endoplasmic reticulum stress response signaling pathway - cell viability counter screen (AID 1159517; calls by dose curve; note: nearly all actives have a fitted effect of over 50% in size; note: potency is the fitted concentration of half-maximal effect). In short, it runs like this: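 Cytotoxicity of test compounds toward ESRE-bla HeLa cells was assessed after 5 hr exposure. The luminescent CellTiter-Glo signal was measured 30 min after reagent addition.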
Test [7] in a line: qHTS assay to identify small molecule antagonists of the retinoid-related orphan receptor gamma (ROR-gamma) signaling pathway - cell viability counter screen (AID 1159520). Note: nearly all actives have a fitted effect of over 50% in size. In short, it runs like this:
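Tet-on ROR gamma CHO cells (1,000/well) were plated 4 hr, given compounds in DMSO for 2 hr at 37 C, then induced with 1 uM final doxycycline for 16 hr. Viability was read as ATP by CellTiter-Glo luminescence after 30 min.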

A short description of test [8]: qHTS assay to identify small molecule agonists of the AP-1 signaling pathway - cell viability counter screen (AID 1159525; calls by dose curve; note: nearly all actives have a fitted effect of over 55% in size). In short, it runs like this:
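Each titration point was normalised to DMSO and tetra n-octyl ammonium bromide controls. The read was Cell Titer Glo luminescence after 30 min at RT, following 5 h compound exposure of ME-180 AP-1-bla cells at 37 °C.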

Test [9] in a line: qHTS assay to identify small molecule agonists of the AP-1 signaling pathway (AID 1159526; calls by dose curve).
The target in test [10] is Retinoic acid receptor RXR-alpha (Homo sapiens) (UniProt P19793). The test is described as follows: qHTS assay to identify small molecule agonists of the RXR signaling pathway (AID 1159527; calls by dose curve; note: nearly all actives have a fitted effect of over 35% in size). Summed up:
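Cells plated at 2,000/well, rested 5 hr at 37 C, pin-dosed with DMSO compound solutions, incubated 16 hr, then loaded with B/G FRET substrate for 2 hr at RT before dual-emission fluorescence reading.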

Test [11] is described as follows: qHTS assay to identify small molecule agonists of the RXR signaling pathway - cell viability counter screen (AID 1159529). Note: nearly all actives have a fitted effect of over 50% in size. Note: potency is the fitted concentration of half-maximal effect. In short, it runs like this:
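Steps: seed RXR-alpha-UAS-bla HEK 293T cells in assay medium containing 2% charcoal-stripped FBS; incubate 5 hr; add compounds in DMSO; incubate 16 hr at 37 C; after the bla read, add CellTiter-Glo and read luminescence at 30 min.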

Test [12] in a line: qHTS assay to identify small molecule antagonists of the retinoid acid receptor (RAR) signaling pathway - cell viability counter screen (AID 1159551). Note: nearly all actives have a fitted effect of over 35% in size. Note: potency is the fitted concentration of half-maximal effect. In short, it runs like this: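 Viability of C3RL4 cells is quantified from ATP by luminescence after 6 h treatment at 37 C with compounds and 1 uM retinol.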
The target in test [13] is Nuclear receptor ROR-gamma (Homo sapiens) (UniProt P51449). The test is described as follows: qHTS assay to identify small molecule antagonists of the retinoid-related orphan receptor gamma (ROR-gamma) signaling pathway (AID 1159521). In short, it runs like this: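 Cells were plated, rested 4 h at 37 C, exposed to compounds for 2 h, then given 1 uM final doxycycline hyclate to induce RORγ expression. After 16 h, ONE-Glo luminescence from the ROR response element reporter was measured.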

The nature of test [14]: qHTS assay to identify small molecule antagonists of the retinoic acid receptor (RAR) signaling pathway (AID 1159552; note: nearly all actives have a fitted effect of over 50% in size). In short, it runs like this: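 Retinol at 1 uM final stimulated RARE-luciferase expression in C3RL4 cells exposed to test compounds for 6 hr at 37 C. Reduced luminescence, read 30 min after detection reagent, indicated pathway antagonism.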
The nature of test [15]: qHTS assay to identify small molecule agonists of the retinoic acid receptor (RAR) signaling pathway (AID 1159553). In short, it runs like this: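 Compounds dissolved in DMSO were pinned onto C3RL4 cells seeded the previous day, and plates were held 6 hr at 37 C. RARE-driven luciferase output was then read by luminescence.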

Where “and” joins values, the source holds several entries; their conditions need not be identical. Identical values can stand only once. Inconclusive results are not listed. More than one record can exist for a structure, and the calls need not agree. Calls of active or inactive are those of the source. Unless noted, calls come from the whole dose curve; as a rule, active = well fitted curve in the direction sought with a large enough effect in the repeat runs; inconclusive = weak or mixed curves; inactive = no such curve, though single readings can be large; an effect the other way counts as inactive or inconclusive.

Retinoic acid receptor RXR-alpha (Homo sapiens), sequence (P19793 whole entry, looked up): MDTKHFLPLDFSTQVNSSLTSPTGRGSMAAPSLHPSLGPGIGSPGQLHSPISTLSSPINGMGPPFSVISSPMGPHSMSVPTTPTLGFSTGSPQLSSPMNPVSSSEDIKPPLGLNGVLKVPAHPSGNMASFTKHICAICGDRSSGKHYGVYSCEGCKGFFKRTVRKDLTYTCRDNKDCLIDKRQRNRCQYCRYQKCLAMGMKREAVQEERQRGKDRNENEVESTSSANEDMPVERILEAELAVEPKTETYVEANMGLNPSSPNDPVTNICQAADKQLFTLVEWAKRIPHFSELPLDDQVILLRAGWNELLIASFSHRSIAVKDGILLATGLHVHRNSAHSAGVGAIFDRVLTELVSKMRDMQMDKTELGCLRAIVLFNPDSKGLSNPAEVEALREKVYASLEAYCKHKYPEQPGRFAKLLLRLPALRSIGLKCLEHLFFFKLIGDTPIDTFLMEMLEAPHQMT

Turning to `CCCCCCCCCCCCN`, the Potency entry in test [1] is “inactive and 49 µM (active)”; in test [2] it was “inactive and 54.9 µM (active)”; in [6] it was 11.1 µM (active) and 21.9 µM (active) and 19.8 µM (active); in test [11], 21.9 µM (active) and inactive; in [12] it was “inactive and 68.6 µM (active)”. For the same compound, the compound was called inactive in test [3], in test [4] and in [5]. In addition, the Potency entry in test [7], in test [8], in [9] and in test [10] was “inactive” throughout.

As for `C=C(C)C(=O)OCCCCCCCCCCCC`, the Potency entry in test [1], in test [2], in test [6], in test [13], in test [8] and in test [9] was “inactive” throughout. The Potency entry in [10], in test [11], in [12], in [14] and in test [15] was “inactive” each time. Also, the compound was called inactive in [3], in test [4] and in [5].

In the case of `CCCCCCCCCCCCOCC1CO1` (configuration not stated), the Potency entry in [1], in test [2], in test [6], in test [7], in test [8] and in [9] was “inactive” throughout. Further, the Potency entry in test [10], in test [11], in test [12], in test [14] and in test [15] was “inactive” each time. The outcome in test [3], in test [4] and in test [5] was inactive.

With `OCC1CCCO1` (configuration not stated), the Potency result in [1], in test [2], in [6], in test [8], in test [9] and in [11] was “inactive” each time. Further, the Potency entry in [12], in test [14] and in test [15] was “inactive” throughout. The compound was called inactive in test [3], in test [4] and in [5].

For the compound `CCOC(=O)C1OC1c1ccccc1` (configuration not stated), the Potency result in [1], in test [2], in [6], in test [8], in test [9] and in test [10] was “inactive” throughout. In addition, the Potency entry in test [11], in test [12], in test [14] and in test [15] was “inactive” throughout. Moreover, the call in [3], in test [4] and in test [5] was inactive.

Consider `O=S(=O)(O)c1cc(S(=O)(=O)O)c2c(N=Nc3ccccc3)c(O)ccc2c1`, for which the Potency entry in [1], in test [2], in test [6], in [8], in test [9] and in test [10] was “inactive” throughout. For the same compound, the Potency entry in test [11] and in test [12] was “inactive” throughout. The outcome in test [3], in test [4] and in test [5] was inactive.

For the compound `O=C1CCCCC1`, the Potency entry in test [1], in [2], in test [6], in test [13], in test [8] and in [9] was “inactive” in each case. The Potency entry in test [10], in test [11] and in test [12] was “inactive” each time. For the same compound, the compound was called inactive in test [3], in test [4] and in [5].

`O=C1O[C@H](CO)[C@@H](O)[C@H](O)[C@H]1O`: the Potency entry in test [1], in test [2], in [6], in test [8], in [9] and in test [10] was “inactive” each time. Also, the Potency result in [11], in test [12], in test [14] and in test [15] was “inactive” in each case. Moreover, the compound was classed as inactive in test [3], in [4] and in test [5].

Take `S=c1nc[nH]c2nc[nH]c12`: the Potency in [1] was 15.1 µM (active) and 10.6 µM (active); in test [2] it was 4.25 µM (active); in [11], 3.01 µM (active). Further, the compound was called inactive in test [3], in [4] and in [5]. Besides, the Potency result in [13], in test [8], in test [9], in test [14] and in [15] was “inactive” each time.
